TbREL1 primary: TbREL1 RNA ligase inhibitors, primary screen, biochemical, FRET fluorescence; 0.49% of 89,000 active; RNA-editing ligase 1, mitochondrial (Trypanosoma brucei brucei), P86926; TbREL1 RNA ligation; inhibition, % at 9.66 µM;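 active means inhibition above the mean inhibition across all screened compounds plus 3 SD, cut at about 11% in these data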
Target sequence (P86926 whole entry, looked up): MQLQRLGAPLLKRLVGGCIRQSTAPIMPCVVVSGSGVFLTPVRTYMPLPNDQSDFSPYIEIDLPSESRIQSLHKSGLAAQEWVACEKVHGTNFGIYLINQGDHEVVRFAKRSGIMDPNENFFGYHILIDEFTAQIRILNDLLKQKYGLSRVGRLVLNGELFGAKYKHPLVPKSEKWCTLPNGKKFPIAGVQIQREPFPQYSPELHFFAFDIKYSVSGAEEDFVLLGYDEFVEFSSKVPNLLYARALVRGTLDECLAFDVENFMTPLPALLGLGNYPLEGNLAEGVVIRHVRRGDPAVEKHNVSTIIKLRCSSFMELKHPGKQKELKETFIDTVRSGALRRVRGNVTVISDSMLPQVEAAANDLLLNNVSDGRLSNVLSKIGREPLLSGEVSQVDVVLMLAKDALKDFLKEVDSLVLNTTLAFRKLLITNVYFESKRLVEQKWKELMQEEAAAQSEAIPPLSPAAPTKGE
TbREL1 conf: TbREL1 RNA ligase inhibitors, confirmation, biochemical, FRET fluorescence, triplicate; TbREL1 RNA ligation; shares compounds with TbREL1 primary; 37% of 390 active; inhibition, % at 9.66 µM; AID 1117282, 2014;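 active means mean inhibition across replicates above a set limit taken from the earlier primary screen, cut at about 11% in these data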
Large screens that a line does not name were inactive (follow-up assays come after a bar, where shown). Many of the other results were omitted from the sample, so hits are more common in it than they were.

CN(C(=O)CSc1ncnc2sccc12)c1c(N)n(Cc2ccccc2)c(=O)[nH]c1=O	TbREL1 primary 11.6 | TbREL1 conf inactive
CCOC(=O)[C@@]12CCC3=C1N(CCC3)C(=O)[C@H](CC(=O)N1CCCCC1)C2	none
C(C#CCCCCCCCCC[n+]1ccccc1)#CCCCCCCCCC[n+]1ccccc1	TbREL1 primary 11.4 | TbREL1 conf 24.1
COC(=O)C(CC(=O)c1ccccc1)CC(=O)c1ccccc1	none
COc1ccc(-n2c(SCC(=O)NC3CCCCCC3)nnc2-c2ccncc2)cc1	none
O=C(COc1ccc(F)cc1Cl)Nc1nnc(-c2ccc(F)c(F)c2)o1	none
COc1ccc(-c2cnc(N)n2CC2CCCO2)cc1 (stereo not drawn)	none
c1ccc([C@H]2CNCCN2CCc2cccc3ccccc23)cc1	none
COc1ccccc1/C=C/C(=O)NNC(=O)c1cccs1	TbREL1 primary 11.5 | TbREL1 conf inactive
CN1CCN(CCOc2ccc(Cl)c(Cl)c2)CC1	none
OCCNCCOCCOc1ccccc1-c1ccccc1	none
C=CCc1ccc(OCCOCCOc2ccccc2[N+](=O)[O-])c(OC)c1	none
CCOC(=O)Cc1nnc(NC(=O)c2ccccc2OCC)s1	none
CCc1ccc(OCCOCCN2CCN(C)CC2)cc1	TbREL1 primary 15.5 | TbREL1 conf inactive
COC(=O)C1=C(C)N(Cc2ccccc2)C(=NCc2cccc(C(F)(F)F)c2)N[C@H]1c1cccc(F)c1	none
CCCCC[C@@H](C)N1C[C@@H](COCc2ccccc2)Oc2cc(N3CC[C@@H](N(C)C)C3)ccc2S1(=O)=O	TbREL1 primary 14.2 | TbREL1 conf inactive
O=C1CCC[C@H]2CC3(CC[C@]24CCCN14)OCCO3	none
O=C(CCn1nnc(-c2cccs2)n1)NCc1cccs1	none
Cc1ccccc1NC(=O)c1ccccn1	none
C[C@@H]1CN([C@@H](C)CN(C)C)C(=O)c2cc(NC(=O)Nc3ccccc3)ccc2O[C@@H](C)CCCCO[C@H]1CN(C)S(=O)(=O)c1ccc(F)cc1	none
Clc1nssc1=Nc1nncs1	TbREL1 primary 18.2 | TbREL1 conf 19.3
O=C(CSc1nnc(-c2cccnc2)n1Cc1ccco1)Nc1cc(Cl)ccc1F	none
COc1ccccc1C(C(=O)c1ccccc1)c1ccc2ccccc2c1 (stereo not drawn)	none
O=C(CCN1CCOCC1)N/N=C/c1cc(Br)cc(Br)c1O	none
O=C1CCC2(CCC(c3ccccc3)CC2)N1CC[C@@H](O)c1ccccc1 (stereo partly drawn)	none
O=C(CSc1nnc(-c2cccnc2)n1Cc1ccco1)Nc1ccc(Cl)c(Cl)c1	none
O=C(CSc1nnc(Cc2cccs2)n1-c1ccc(Cl)cc1)Nc1ccc(OCc2ccccc2)cc1	none
CC(C)CC(=O)NN1CCCCC1	none
c1ccc(-c2ccccc2OCCOCCN2CCCCC2)cc1	none
CCc1ccc(NC(=O)C[n+]2cc(-c3ccc(C)cc3)n3c2CCC3)cc1	TbREL1 primary 13.3 | TbREL1 conf 13.7
CC1(C)Cc2c(c(-c3ccco3)[nH]c(=O)c2C#N)CS1	TbREL1 primary 15.0 | TbREL1 conf inactive
CCCCC[C@H](C)N1C[C@@H](COCc2ccccc2)Oc2cc(N3CC[C@@H](O)C3)ccc2S1(=O)=O	none
CCCCN1CCN(C(=O)C2CCCN(C(=O)c3ccc4c(c3)NC(=O)CS4)C2)CC1 (stereo not drawn)	none
CC(C)CSc1nnc(-c2ccco2)n1C	none
O=C(NCc1ccc(OC(F)(F)F)cc1)c1cccc2c1C(=O)c1ccc(N3CCCCC3)cc1S2(=O)=O	none
CC(CNC(=O)[C@H]1O[C@@H](n2cnc3c(=O)[nH]c(N)nc32)[C@H](O)[C@@H]1O)c1ccccc1 (stereo partly drawn)	none
O=c1c2c([N+](=O)[O-])cc([N+](=O)[O-])cc2sn1Cc1ccccc1	none
O=C(Cn1cnc2ccccc2c1=O)N1CCCCC1	none
c1ccc(-c2csc(=Nc3cccnc3)n2CC2CCCO2)cc1 (stereo not drawn)	none
CC(C)(C)N(NC(=O)Nc1cccc(F)c1)C(=O)c1ccccc1Cl	none
CSCCCNC(=O)C1CCN(S(=O)(=O)c2ccc3[nH]c(=O)oc3c2)CC1	none
COc1ccccc1NC(=O)OC1CC2CC1[C@H]1CCCCN1[C@H]2C (stereo partly drawn)	none
COC(=O)C1=C(C)N(Cc2ccccc2C(F)(F)F)C(=NCc2ccccc2)NC1c1cccc(F)c1 (stereo not drawn)	TbREL1 primary 14.7 | TbREL1 conf 20.0
CCCCC[C@H](C)N1C[C@H](COCc2ccccc2)Oc2cc(N3CC[C@H](N(C)C)C3)ccc2S1(=O)=O	none
c1ccc(-c2cnc(SCCN3CCOCC3)n2CC2CCCO2)cc1 (stereo not drawn)	TbREL1 primary 15.2 | TbREL1 conf inactive
CCC(C)NC(=O)CC(C)C (stereo not drawn)	TbREL1 primary 12.2 | TbREL1 conf inactive
CC1(C)Cc2c(c(-c3ccccc3)[nH]c(=O)c2C#N)CS1	none
O=C(Nc1ccccc1)N1CCN(c2ccc(F)cc2)CC1	none
Nc1ccn([C@@H]2O[C@H](C(=O)N3CCN(CCO)CC3)[C@@H](O)[C@H]2O)c(=O)n1	none
C=CCc1ccc(OCCCOc2ccc(C)cc2OC)c(OC)c1	none
COC(=O)[C@@H](Cc1ccccc1)NC(=O)[C@H]1O[C@@H](n2cnc3c(=O)[nH]c(N)nc32)[C@H](O)[C@@H]1O	none
